Drawing on article PMC7862700, “An all-to-all approach to the identification of sequence-specific readers for epigenetic DNA modifications on cytosine”, this text covers binding signal for one sequence.

What all share (test): DAPPL (digital affinity profiling via proximity ligation, sequencing); 10 mM Tris-HCl pH 7.5, 50 mM NaCl, 1 mM DTT, 4% glycerol, room temperature, 30 min; GST-TFs on glutathione beads, 16-mer random dsDNA library, 0.1% formaldehyde crosslink after washing; high values mean tight binding
For one assay, the target named is T1, FEV (Homo sapiens, UniProt Q99581 1-238).
T1 sequence: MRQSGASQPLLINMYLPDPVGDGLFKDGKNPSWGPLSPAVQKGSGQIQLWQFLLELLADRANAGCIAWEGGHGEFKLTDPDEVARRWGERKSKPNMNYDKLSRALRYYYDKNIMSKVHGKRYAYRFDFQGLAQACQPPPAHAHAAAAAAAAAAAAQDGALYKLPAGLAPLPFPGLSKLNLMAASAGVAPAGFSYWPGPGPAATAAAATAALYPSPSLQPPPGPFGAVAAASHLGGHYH
The settings on record: protein: recombinant; tags: N-terminal GST; dsDNA, one strand shown. In a few lines: (§1)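 Binding signal is each hexamer's read frequency for a factor divided by its frequency in the tag-only sample. The factors were GST-fused human transcription factors from yeast, captured on glutathione beads, DNA-barcoded and pooled with that sample. Pools were incubated with 200 nmole of a random double-stranded 16-mer DNA library in Tris/NaCl/DTT/glycerol buffer at room temperature for 30 min, then washed, crosslinked with 0.1% formaldehyde, proximity-ligated with BsaI/T4 ligase (1 h, 37 °C), PCR-amplified and sequenced on an Illumina NextSeq500.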

The target of the next assay is ETV5 (Homo sapiens, UniProt P41161 1-510). The settings on record: protein: recombinant; tags: N-terminal GST; dsDNA, one strand shown. The gist of the method:
as §1

For another assay, the target named is HSF1 (Homo sapiens, UniProt Q00613 1-529). Particulars: protein: recombinant; tags: N-terminal GST; chain copies: 3; dsDNA, one strand shown. In a few lines:
as §1

The target of the next assay is T2, SPIC (Homo sapiens, UniProt Q8N5J4 1-248).
T2 sequence: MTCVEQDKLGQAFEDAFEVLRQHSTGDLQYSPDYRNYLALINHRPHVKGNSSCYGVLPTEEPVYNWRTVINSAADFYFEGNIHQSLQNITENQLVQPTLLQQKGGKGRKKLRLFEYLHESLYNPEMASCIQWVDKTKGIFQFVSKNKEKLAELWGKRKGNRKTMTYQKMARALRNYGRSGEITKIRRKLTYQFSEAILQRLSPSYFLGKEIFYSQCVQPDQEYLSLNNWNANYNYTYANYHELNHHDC
The settings on record: protein: recombinant; tags: N-terminal GST; dsDNA, one strand shown. In a few lines:
as §1

The target of the next assay is ELF4 (Homo sapiens, UniProt Q99607 1-663). The settings on record: protein: recombinant; tags: N-terminal GST; dsDNA, one strand shown. The gist of the method:
as §1

A further assay addresses T3, ELK4 (Homo sapiens, UniProt P28324-2 1-405).
T3 sequence: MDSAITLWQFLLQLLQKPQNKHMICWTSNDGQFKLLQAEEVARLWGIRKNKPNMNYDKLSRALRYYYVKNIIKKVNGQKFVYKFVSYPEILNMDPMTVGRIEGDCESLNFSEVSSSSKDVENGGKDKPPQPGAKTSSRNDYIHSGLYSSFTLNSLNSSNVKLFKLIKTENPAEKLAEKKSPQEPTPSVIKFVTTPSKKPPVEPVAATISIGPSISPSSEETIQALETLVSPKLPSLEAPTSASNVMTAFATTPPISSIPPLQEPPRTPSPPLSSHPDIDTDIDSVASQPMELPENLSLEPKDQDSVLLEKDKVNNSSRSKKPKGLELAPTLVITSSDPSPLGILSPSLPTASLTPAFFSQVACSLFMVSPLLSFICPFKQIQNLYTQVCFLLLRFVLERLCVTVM
The settings on record: protein: recombinant; tags: N-terminal GST; dsDNA, one strand shown. In a few lines: as §1

The target of another assay is T4, ETV2 (Homo sapiens, UniProt O00321 1-342).
T4 sequence: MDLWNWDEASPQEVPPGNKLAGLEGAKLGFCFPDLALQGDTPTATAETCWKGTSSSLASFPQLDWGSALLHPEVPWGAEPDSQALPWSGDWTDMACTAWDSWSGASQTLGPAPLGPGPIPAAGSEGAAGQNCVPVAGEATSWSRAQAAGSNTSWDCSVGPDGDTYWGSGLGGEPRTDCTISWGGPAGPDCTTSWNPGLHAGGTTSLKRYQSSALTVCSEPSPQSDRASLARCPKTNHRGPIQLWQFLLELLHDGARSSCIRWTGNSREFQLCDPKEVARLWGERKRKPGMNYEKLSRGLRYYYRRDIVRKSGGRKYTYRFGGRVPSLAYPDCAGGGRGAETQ
Particulars: protein: recombinant; tags: N-terminal GST; dsDNA, one strand shown. The gist of the method: as §1

A further assay addresses T5, ELF3 (Homo sapiens, UniProt P78545 1-371).
T5 sequence: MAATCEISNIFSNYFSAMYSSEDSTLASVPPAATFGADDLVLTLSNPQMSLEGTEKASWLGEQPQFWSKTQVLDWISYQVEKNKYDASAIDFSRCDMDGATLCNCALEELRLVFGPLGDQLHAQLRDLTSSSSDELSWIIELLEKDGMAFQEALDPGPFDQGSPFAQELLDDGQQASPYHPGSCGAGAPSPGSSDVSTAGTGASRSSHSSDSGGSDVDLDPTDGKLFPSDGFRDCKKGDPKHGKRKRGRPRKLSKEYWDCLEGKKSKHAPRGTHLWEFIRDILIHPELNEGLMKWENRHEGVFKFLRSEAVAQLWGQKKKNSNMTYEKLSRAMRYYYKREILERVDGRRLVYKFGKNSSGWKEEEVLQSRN
Particulars: protein: recombinant; tags: N-terminal GST; dsDNA, one strand shown. The gist of the method: as §1

In the next assay the target is CRX (Homo sapiens, UniProt O43186 1-299). Particulars: protein: recombinant; tags: N-terminal GST; dsDNA, one strand shown. The gist of the method:
as §1

The target in another assay is ETV1 (Homo sapiens, UniProt P50549 1-477). Particulars: protein: recombinant; tags: N-terminal GST; dsDNA, one strand shown. The gist of the method: as §1
The next assay has as its target T6, ERF (Homo sapiens, UniProt P50548 1-548).
T6 sequence: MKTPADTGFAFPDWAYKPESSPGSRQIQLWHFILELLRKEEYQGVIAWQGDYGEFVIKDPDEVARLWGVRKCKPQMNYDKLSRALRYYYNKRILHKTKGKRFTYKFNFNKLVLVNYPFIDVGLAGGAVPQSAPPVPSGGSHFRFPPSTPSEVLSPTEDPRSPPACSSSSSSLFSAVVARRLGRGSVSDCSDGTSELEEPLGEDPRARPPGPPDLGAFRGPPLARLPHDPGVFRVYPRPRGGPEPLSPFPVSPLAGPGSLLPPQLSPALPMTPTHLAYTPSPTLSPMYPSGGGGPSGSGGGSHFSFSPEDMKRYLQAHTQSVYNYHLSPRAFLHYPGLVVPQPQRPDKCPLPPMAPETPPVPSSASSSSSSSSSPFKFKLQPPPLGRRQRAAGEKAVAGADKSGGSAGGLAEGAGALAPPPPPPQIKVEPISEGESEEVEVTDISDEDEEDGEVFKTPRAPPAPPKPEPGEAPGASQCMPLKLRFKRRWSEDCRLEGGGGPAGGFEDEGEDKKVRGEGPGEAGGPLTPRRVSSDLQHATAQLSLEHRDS
Particulars: protein: recombinant; tags: N-terminal GST; dsDNA, one strand shown. In a few lines: as §1

The next assay deals with T7, ETV3L (Homo sapiens, UniProt Q6ZN32 1-361).
T7 sequence: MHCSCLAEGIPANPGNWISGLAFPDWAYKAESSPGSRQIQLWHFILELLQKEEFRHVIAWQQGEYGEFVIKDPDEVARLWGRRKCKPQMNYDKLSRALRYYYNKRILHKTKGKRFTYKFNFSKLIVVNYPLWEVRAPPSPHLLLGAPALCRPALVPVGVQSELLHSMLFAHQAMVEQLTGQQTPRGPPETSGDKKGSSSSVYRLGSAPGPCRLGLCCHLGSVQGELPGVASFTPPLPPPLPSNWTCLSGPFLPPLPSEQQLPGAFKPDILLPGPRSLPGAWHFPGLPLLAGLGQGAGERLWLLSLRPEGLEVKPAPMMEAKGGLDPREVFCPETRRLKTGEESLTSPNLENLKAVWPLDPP
The settings on record: protein: recombinant; tags: N-terminal GST; dsDNA, one strand shown. The gist of the method: as §1

Another assay addresses T8, ETS2 (Homo sapiens, UniProt P15036 1-469).
T8 sequence: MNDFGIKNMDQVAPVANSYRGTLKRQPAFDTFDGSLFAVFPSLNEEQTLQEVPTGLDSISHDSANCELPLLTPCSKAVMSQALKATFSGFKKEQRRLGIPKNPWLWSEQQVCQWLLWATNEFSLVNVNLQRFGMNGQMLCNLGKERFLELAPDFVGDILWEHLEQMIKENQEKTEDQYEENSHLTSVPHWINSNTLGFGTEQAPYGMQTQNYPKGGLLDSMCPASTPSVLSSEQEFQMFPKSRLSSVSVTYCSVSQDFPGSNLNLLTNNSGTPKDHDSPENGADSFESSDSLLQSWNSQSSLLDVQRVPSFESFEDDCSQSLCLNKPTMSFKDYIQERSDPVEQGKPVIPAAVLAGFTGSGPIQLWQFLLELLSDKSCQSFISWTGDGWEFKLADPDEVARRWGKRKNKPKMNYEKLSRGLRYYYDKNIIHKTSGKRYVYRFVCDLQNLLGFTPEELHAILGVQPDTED
Particulars: protein: recombinant; tags: N-terminal GST; dsDNA, one strand shown. In a few lines:
as §1

A further assay deals with T9, SPDEF (Homo sapiens, UniProt O95238 1-335).
T9 sequence: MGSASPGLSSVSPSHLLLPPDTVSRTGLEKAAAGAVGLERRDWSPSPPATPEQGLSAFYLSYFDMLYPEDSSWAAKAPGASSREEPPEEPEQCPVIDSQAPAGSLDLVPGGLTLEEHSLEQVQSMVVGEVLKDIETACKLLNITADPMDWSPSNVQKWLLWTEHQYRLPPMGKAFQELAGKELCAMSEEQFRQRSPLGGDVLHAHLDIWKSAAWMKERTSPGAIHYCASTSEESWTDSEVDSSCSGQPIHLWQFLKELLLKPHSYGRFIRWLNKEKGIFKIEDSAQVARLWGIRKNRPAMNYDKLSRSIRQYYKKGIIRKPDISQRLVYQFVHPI
Particulars: protein: recombinant; tags: N-terminal GST; dsDNA, one strand shown. The gist of the method: as §1

The target in a further assay is T10, ETV7 (Homo sapiens, UniProt Q9Y603 1-341).
T10 sequence: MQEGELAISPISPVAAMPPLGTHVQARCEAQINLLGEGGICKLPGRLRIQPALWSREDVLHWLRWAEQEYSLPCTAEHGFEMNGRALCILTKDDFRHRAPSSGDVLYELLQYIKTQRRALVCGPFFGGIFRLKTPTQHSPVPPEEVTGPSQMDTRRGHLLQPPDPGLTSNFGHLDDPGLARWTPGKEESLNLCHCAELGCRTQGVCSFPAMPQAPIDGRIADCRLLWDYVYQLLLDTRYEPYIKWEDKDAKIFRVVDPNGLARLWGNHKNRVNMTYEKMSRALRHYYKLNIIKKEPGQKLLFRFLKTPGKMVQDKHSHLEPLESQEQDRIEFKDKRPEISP
Particulars: protein: recombinant; tags: N-terminal GST; dsDNA, one strand shown. The gist of the method:
as §1

Another assay addresses T11, ELF5 (Homo sapiens, UniProt Q9UKW6-2 1-255).
T11 sequence: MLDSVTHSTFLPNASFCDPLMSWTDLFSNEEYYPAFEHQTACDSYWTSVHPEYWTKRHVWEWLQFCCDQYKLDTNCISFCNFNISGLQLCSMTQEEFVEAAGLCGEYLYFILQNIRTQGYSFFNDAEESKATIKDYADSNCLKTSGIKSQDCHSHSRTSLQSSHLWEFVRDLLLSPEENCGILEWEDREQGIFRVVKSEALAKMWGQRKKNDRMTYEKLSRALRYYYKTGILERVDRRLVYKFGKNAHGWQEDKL
The settings on record: protein: recombinant; tags: N-terminal GST; dsDNA, one strand shown. The gist of the method: as §1

Another assay deals with T12, ETV3 (Homo sapiens, UniProt P41162-2 1-143).
T12 sequence: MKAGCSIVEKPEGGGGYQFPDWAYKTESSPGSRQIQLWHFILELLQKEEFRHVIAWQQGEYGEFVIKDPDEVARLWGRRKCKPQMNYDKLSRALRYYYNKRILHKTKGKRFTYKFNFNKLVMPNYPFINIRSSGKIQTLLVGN
The settings on record: protein: recombinant; tags: N-terminal GST; dsDNA, one strand shown. In a few lines:
as §1

In a further assay the target is ETV6 (Homo sapiens, UniProt P41212 1-452). Particulars: protein: recombinant; tags: N-terminal GST; dsDNA, one strand shown. The gist of the method: as §1
ETV6, sequence (P41212 whole entry): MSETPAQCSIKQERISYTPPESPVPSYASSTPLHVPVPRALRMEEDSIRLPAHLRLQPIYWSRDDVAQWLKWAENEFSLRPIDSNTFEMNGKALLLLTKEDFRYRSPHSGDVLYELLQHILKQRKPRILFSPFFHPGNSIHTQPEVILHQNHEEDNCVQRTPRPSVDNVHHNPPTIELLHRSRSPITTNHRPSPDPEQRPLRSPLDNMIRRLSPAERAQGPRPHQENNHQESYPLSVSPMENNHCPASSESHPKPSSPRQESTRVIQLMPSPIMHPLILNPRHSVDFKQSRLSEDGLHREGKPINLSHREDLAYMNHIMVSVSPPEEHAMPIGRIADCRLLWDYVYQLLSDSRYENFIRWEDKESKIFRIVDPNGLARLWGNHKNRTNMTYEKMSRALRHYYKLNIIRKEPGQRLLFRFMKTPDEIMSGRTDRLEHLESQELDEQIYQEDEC

CRX, sequence (O43186 whole entry): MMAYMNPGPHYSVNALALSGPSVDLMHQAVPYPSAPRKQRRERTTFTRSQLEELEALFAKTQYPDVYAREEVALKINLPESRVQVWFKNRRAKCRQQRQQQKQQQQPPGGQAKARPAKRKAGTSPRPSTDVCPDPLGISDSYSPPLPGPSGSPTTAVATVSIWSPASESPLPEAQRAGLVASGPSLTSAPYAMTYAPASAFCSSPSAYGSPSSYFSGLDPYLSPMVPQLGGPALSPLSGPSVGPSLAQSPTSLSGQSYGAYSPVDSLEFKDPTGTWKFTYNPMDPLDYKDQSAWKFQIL
ELF4, sequence (Q99607 whole entry): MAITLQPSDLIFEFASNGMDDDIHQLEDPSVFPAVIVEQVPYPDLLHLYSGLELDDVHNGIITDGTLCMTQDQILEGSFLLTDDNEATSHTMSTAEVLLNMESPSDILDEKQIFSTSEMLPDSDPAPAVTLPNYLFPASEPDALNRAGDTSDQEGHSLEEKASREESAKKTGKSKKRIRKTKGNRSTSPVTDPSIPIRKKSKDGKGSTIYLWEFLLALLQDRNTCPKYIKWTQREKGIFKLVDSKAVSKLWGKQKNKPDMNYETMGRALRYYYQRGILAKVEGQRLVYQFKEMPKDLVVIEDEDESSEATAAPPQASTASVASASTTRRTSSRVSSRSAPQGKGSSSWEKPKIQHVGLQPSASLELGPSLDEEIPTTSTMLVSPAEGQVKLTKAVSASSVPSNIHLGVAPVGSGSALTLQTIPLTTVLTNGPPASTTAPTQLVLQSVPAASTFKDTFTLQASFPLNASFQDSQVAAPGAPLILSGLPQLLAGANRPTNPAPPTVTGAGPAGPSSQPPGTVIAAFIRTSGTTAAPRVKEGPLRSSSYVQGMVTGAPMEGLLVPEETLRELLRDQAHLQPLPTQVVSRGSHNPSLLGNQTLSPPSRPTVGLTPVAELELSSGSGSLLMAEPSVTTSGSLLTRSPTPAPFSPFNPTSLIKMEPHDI
ETV5, sequence (P41161 whole entry): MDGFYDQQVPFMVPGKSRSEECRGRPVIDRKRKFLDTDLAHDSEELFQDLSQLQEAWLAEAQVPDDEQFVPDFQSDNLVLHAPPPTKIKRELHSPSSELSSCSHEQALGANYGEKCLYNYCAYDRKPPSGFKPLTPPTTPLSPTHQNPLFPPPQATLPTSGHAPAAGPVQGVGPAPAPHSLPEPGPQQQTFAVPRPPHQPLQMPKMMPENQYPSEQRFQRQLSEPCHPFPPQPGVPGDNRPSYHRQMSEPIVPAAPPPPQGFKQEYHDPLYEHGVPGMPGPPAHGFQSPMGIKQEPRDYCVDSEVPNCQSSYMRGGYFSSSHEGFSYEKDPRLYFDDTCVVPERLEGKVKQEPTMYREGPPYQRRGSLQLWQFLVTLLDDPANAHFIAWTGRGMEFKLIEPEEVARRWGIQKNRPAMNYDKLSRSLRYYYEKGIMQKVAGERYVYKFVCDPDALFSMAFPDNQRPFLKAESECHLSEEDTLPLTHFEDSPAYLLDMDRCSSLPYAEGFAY
ETV1, sequence (P50549 whole entry): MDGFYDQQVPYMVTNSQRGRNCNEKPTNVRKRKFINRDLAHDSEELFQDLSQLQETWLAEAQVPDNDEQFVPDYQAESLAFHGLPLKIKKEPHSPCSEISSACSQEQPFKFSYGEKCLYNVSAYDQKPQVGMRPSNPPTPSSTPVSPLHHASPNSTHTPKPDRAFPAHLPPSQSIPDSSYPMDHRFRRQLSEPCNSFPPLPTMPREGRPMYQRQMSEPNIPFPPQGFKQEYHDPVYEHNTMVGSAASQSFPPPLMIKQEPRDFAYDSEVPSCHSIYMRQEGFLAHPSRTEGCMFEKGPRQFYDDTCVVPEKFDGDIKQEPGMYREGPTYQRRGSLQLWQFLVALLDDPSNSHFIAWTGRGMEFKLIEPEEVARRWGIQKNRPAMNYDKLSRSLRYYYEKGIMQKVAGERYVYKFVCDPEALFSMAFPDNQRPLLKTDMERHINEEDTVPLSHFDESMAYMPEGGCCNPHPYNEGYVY
HSF1, sequence (Q00613 whole entry): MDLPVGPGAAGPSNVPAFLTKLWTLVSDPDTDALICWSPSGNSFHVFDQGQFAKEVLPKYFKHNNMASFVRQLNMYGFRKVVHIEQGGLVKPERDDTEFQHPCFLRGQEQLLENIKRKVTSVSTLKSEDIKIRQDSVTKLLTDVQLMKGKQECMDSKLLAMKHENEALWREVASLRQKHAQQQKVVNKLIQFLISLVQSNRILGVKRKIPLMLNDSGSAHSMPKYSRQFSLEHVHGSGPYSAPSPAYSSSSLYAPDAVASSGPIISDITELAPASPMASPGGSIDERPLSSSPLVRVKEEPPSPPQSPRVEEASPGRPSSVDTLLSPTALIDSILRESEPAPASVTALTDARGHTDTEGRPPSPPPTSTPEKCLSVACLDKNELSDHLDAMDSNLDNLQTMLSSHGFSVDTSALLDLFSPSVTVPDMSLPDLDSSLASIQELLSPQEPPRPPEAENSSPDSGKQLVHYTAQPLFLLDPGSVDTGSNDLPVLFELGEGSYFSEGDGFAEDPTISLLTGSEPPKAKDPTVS

Consider TTGGTA, for which the binding signal with FEV is 1.17 fold enrichment (6-mer frequency, TF over GST control); with ETV5, 1.23 fold enrichment (6-mer frequency, TF over GST control); with HSF1, 1.16 fold enrichment (6-mer frequency, TF over GST control); with SPIC it was 1.2 fold enrichment (6-mer frequency, TF over GST control); with ELF4 it was 1.25 fold enrichment (6-mer frequency, TF over GST control); in the assay with ELK4 it was 1.34 fold enrichment (6-mer frequency, TF over GST control). Further, the binding signal is 1 fold enrichment (6-mer frequency, TF over GST control) with ETV2; 1.25 fold enrichment (6-mer frequency, TF over GST control) with ELF3; 1.34 fold enrichment (6-mer frequency, TF over GST control) in the assay with CRX; 1.24 fold enrichment (6-mer frequency, TF over GST control) with ETV1; 1.21 fold enrichment (6-mer frequency, TF over GST control) in the assay with ERF; 1.32 fold enrichment (6-mer frequency, TF over GST control) in the assay with ETV3L. For the same sequence, the binding signal with ETS2 was 1.23 fold enrichment (6-mer frequency, TF over GST control); in the assay with SPDEF, 1.23 fold enrichment (6-mer frequency, TF over GST control); in the assay with ETV7, 1.23 fold enrichment (6-mer frequency, TF over GST control); with ELF5, 1.17 fold enrichment (6-mer frequency, TF over GST control); in the assay with ETV3, 1.18 fold enrichment (6-mer frequency, TF over GST control); with ETV6, 1.19 fold enrichment (6-mer frequency, TF over GST control).
